BAZ2B inh – qHTS Assay for Inhibitors of BAZ2B; Potency, µM (series often up to 114 µM), without a hit: at the highest dose activity change, negative = inhibition, usual class: inhibitors; Bromodomain adjacent to zinc finger domain protein 2B (Homo sapiens), Q9UIF8; 360,000 compounds, 4.4% hits; AlphaScreen BAZ2B-H3K14Ac peptide displacement; note: potency is the fitted concentration of half-maximal effect; % is set by controls: 0 for no effect and ±100 for the full control effect; nearly all actives have a fitted effect of over 60% in size
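BAZ2B (50 nM) with biotin-H3(5-23)K14Ac peptide (50 nM) in PBS pH 7.4, 0.01% Tween-20, preformed 30 min, then compound 30 min at room temperature; top concentration 110uM. AlphaScreen streptavidin donor/nickel chelate acceptor beads (10 ug/mL final), 20 min dark, signal read.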
JMJD2A Tudor – qHTS Assay for Inhibitors of JMJD2A-Tudor Domain | AID 504339, 2011 | 390,000 compounds, 4.4% hits | Potency, µM (titrated, usually from 114 µM), inactives show at the highest dose activity change, negative = inhibition, actives largely listed as inhibitors | AlphaScreen JMJD2A-Tudor / H3K4me3 peptide binding; note: potency is the fitted concentration of half-maximal effect; % is set by controls: 0 for no effect and ±100 for the full control effect; nearly all actives have a fitted effect of over 50% in size
Six1-Eya2 inh – qHTS Assay for Inhibitors of the Six1/Eya2 Interaction | activity change, % (test concentration not listed) | Homeobox protein SIX1 (Homo sapiens) + Protein phosphatase EYA2 (Homo sapiens), … | AID 651725, 2012 | AlphaScreen GST-Six1/His-Eya2 binding, biochemical; hits give low values | 360,000 compounds, 0.56% hits; in the data active = activity change below about -65%; inconclusive = mostly about -30% to -63%; note: % is set by controls: 0 for no effect and ±100 for the full control effect
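Six1/Eya2 binding was read as AlphaScreen signal after compounds were pinned into GST-Six1 plus His-tagged Eya2 (5X stock 250/500 nM) in pH 8.0 Tris/NaCl/TCEP buffer, beads added, then incubated 1 h, 37 C, dark.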
HP1b binding inh – HTS for Inhibitors of HP1-beta Chromodomain Interactions with Methylated Histone Tails; 390,000 compounds, 0.56% hits; AlphaScreen HP1-beta / biotin-H3K9me3 peptide binding; Potency, µM (top dose mostly 114 µM), inactives show top-dose activity change, negative = inhibition, actives largely listed as inhibitors; Chromobox protein homolog 1 (Homo sapiens), P83916; note: potency is the fitted concentration of half-maximal effect; nearly all actives have a fitted effect of over 70% in size
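HP1-beta protein (50 nM final) preincubated 30 min at room temperature with biotinylated H3(1-18)K9me3 peptide (50 nM) in PBS pH 7.4, 0.01% Tween-20, then compound added for 30 min. AlphaScreen streptavidin donor/nickel chelate acceptor beads (10 ug/mL final), 30 min dark, luminescence read.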
TDP1 block – qHTS Assay for Inhibitors of Tyrosyl-DNA Phosphodiesterase (TDP1). Potency, µM (doses to about 130 µM), for inactives: at the top dose activity change, negative = inhibition, most hits filed as inhibitors. recombinant TDP1, AlphaScreen DNA substrate cleavage. 350,000 compounds, 0.28% hits. Tyrosyl-DNA phosphodiesterase 1 (Homo sapiens), Q9NUW8; note: potency is the fitted concentration of half-maximal effect; % is set by controls: 0 for no effect and ±100 for the full control effect; nearly all actives have a fitted effect of over 40% in size
Target sequence (Q9NUW8 whole entry, looked up): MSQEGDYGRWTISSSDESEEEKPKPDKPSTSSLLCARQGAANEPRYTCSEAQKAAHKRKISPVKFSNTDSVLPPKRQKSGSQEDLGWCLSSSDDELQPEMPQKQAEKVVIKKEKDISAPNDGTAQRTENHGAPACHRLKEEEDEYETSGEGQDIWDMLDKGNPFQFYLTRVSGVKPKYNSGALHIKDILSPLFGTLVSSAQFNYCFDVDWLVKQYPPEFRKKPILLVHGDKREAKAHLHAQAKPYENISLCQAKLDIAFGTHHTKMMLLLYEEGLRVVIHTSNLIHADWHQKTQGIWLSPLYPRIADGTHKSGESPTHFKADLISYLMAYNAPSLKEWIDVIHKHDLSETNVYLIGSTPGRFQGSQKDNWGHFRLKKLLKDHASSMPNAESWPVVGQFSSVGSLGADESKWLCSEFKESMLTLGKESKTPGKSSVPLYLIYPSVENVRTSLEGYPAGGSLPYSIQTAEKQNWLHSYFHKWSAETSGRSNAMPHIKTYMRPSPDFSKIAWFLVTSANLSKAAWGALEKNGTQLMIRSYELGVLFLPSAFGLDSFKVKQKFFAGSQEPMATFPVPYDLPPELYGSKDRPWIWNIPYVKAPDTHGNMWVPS
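AlphaScreen read-out: signal falls as enzyme removes the 3' tyrosine-FITC from a 5'-biotinylated DNA oligo (15 nM, 5 min, RT). Enzyme was E. coli-made recombinant Tdp1 at 1 nM, exposed to compound for 15 min beforehand; beads 10 ug/ml, 10 min.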
CtBP-E1A blk – qHTS Assay for Inhibitors of the CtBP/E1A Interaction; CtBP / adenovirus E1A interaction (AlphaScreen); AlphaScreen GST-E1A/His-CtBP binding, 1536-well; hits give low values; activity change, % (test concentration not listed); 340,000 compounds, 0.49% hits; AID 651724, 2012; in the data active = activity change below about -65%; inconclusive = mostly about -30% to -63%; note: % is set by controls: 0 for no effect and ±100 for the full control effect
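Steps: dispense buffer (Tris pH 8.0, NaCl 300 mM, TCEP 1 mM, BSA, Tween 20); add 5X protein mix (GST-E1A, His-CtBP, 125 nM each); pin 23 nL compound; 2 h at 37 °C, dark; add 5X beads (50 ug/mL); 1 h; read.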
Starred values were filed as active, the others as inactive; [ ] = remark or other dose. In the library only some 5.3% were active in any assay of this set; here they are far more common. Unless noted, calls come from the whole dose curve; as a rule, active = well fitted inhibition curve with a large enough effect; inconclusive = small, poorly fitted or top-dose-only effect; inactive = no such curve, though single readings can be large or run the other way.

For CCCS(=O)(=O)Nc1cc2c(cc1NCc1ccccc1)n(C)c(=O)n2C the results were BAZ2B inh 50µM*, JMJD2A Tudor -26%, HP1b binding inh 11% and TDP1 block -2%.
For COc1ccccc1/C=C/C(=O)NCC(=O)N/N=C/c1ccccc1 the results were BAZ2B inh -37%, JMJD2A Tudor -13%, Six1-Eya2 inh 4, HP1b binding inh 34%, TDP1 block 4% and CtBP-E1A blk -11.
`O=C(CSC1=N/C(=C/c2ccco2)C(=O)N1c1ccc(OC(F)F)cc1)NC1CCS(=O)(=O)C1` (stereo not drawn) gave BAZ2B inh 50µM*, JMJD2A Tudor inconclusive, Six1-Eya2 inh 2, HP1b binding inh -13%, TDP1 block 6% and CtBP-E1A blk 0.
For CN=c1scc(-c2ccc([N+](=O)[O-])cc2)n1/N=C/c1ccco1 the results were BAZ2B inh inconclusive, JMJD2A Tudor -14%, Six1-Eya2 inh -10, HP1b binding inh 5%, TDP1 block 10% and CtBP-E1A blk -10.
COc1ccc(C(c2nnnn2C2CCCC2)N2CCN(C3CCCC3)CC2)cc1OC (stereo not drawn) was read as BAZ2B inh -34%, JMJD2A Tudor 56µM*, Six1-Eya2 inh -2, HP1b binding inh 15%, TDP1 block -3% and CtBP-E1A blk 3.
For NC(=S)NNc1cccc2cccnc12 the results were BAZ2B inh 25µM*, JMJD2A Tudor 10µM*, Six1-Eya2 inh -92*, HP1b binding inh -16%, TDP1 block 3% and CtBP-E1A blk -92*.
C[n+]1cc(C(O)(c2ccccc2)c2ccccc2)n2ccccc21 was read as JMJD2A Tudor -8% and TDP1 block 0%.
Screening C=CCn1c(CCC(O)CCCCC)n[nH]c1=S (stereo not drawn) returned BAZ2B inh 4%, JMJD2A Tudor 18µM*, Six1-Eya2 inh -9, HP1b binding inh 3%, TDP1 block 8% and CtBP-E1A blk 8.
`O=C1c2ccccc2C(=O)N1c1ccc(Br)c2cccnc12` gave BAZ2B inh -1%, JMJD2A Tudor -4%, Six1-Eya2 inh 2, HP1b binding inh 26% and TDP1 block 3%.
CCCC(=O)Nc1ccc2nc(SCc3ccc(C)cc3)sc2c1 was read as BAZ2B inh 1%, JMJD2A Tudor 2%, HP1b binding inh 80% and TDP1 block 1%.
Cc1nnc(NC(=O)c2ccc(S(=O)(=O)N3CC(C)CC(C)C3)cc2)o1 (stereo not drawn) was read as BAZ2B inh inconclusive, JMJD2A Tudor inconclusive, Six1-Eya2 inh -25, HP1b binding inh 30%, TDP1 block -5% and CtBP-E1A blk -24.
For S=c1nc(-c2cccc(Cl)c2)[nH][nH]1 the results were BAZ2B inh -20%, JMJD2A Tudor 2.5µM*, Six1-Eya2 inh -11, HP1b binding inh 12%, TDP1 block 5% and CtBP-E1A blk 4.
`O=C(Cc1cccs1)N(c1ccc(Br)cc1)C1C=CS(=O)(=O)C1` (stereo not drawn) gave BAZ2B inh -16%, JMJD2A Tudor 20µM*, Six1-Eya2 inh 16, HP1b binding inh -5%, TDP1 block 5% and CtBP-E1A blk 7.
For CCc1ccc2oc(C(=O)Nc3nc(-c4ccccc4)ns3)c(C)c2c1 the results were BAZ2B inh 4%, JMJD2A Tudor -5%, HP1b binding inh 44% and TDP1 block -5%.
`COc1cc(/C=N/NC(=O)Cc2ccccc2)cc([N+](=O)[O-])c1O` gave BAZ2B inh -34%, JMJD2A Tudor -17%, Six1-Eya2 inh -13 and HP1b binding inh 13%.
Cc1cc2c(s1)c1cnn(Cc3ccc(OC(F)F)cc3)c(=O)c1n2C was read as JMJD2A Tudor 5%.
`COc1ccc(NS(=O)CCCc2ccccc2)cc1` (stereo not drawn) gave Six1-Eya2 inh -4 and CtBP-E1A blk -8.
COc1ccc(OC)c(-c2noc(N3CCN(c4ccc(C(C)=O)cc4)CC3)n2)c1 was read as BAZ2B inh -11%, JMJD2A Tudor -26%, HP1b binding inh 31% and TDP1 block 5%.
For COc1ccc(C2CC(=O)c3cc(-c4nc(-c5ccc(Cl)cc5)cs4)c(=O)[nH]c3C2)cc1 (stereo not drawn) the results were BAZ2B inh -4%, JMJD2A Tudor -3%, HP1b binding inh 49% and TDP1 block -5%.
Screening Brc1ccc(-c2csc(N/N=C/c3ccco3)n2)cc1 returned BAZ2B inh 8.9µM*, JMJD2A Tudor -32%, Six1-Eya2 inh -18, HP1b binding inh 11%, TDP1 block 5% and CtBP-E1A blk -4.
Screening COc1ccc(NC(=O)CN2C(=O)/C(=C3\SC(=S)N(CCC(=O)O)C3=O)c3ccccc32)cc1 returned BAZ2B inh -33%, JMJD2A Tudor inconclusive, Six1-Eya2 inh -1, HP1b binding inh 0%, TDP1 block 7% and CtBP-E1A blk -10.
Screening Cc1ccc(/C=C/C(=O)Nc2ccncc2)o1 returned BAZ2B inh 1%, JMJD2A Tudor inconclusive, Six1-Eya2 inh 2, HP1b binding inh -20%, TDP1 block -5% and CtBP-E1A blk 10.
Cc1ccc(-n2c(=S)[nH]c3sc4c(c3c2=O)CCc2ccccc2-4)cc1 was read as BAZ2B inh 1%, JMJD2A Tudor -16%, Six1-Eya2 inh 12, HP1b binding inh 35% and TDP1 block 5%.
`COC(=O)c1cc(C(C)=O)n2ccccc12` gave BAZ2B inh 50µM*, JMJD2A Tudor -18%[11.4 µM], Six1-Eya2 inh -1, HP1b binding inh -6%, TDP1 block 1% and CtBP-E1A blk -8.
Cc1ccc(C)c(N2C(=N)S/C(=C\c3ccc(-c4ccccc4C(=O)O)o3)C2=O)c1 was read as BAZ2B inh 20µM*, JMJD2A Tudor 32µM*, Six1-Eya2 inh -72*, HP1b binding inh -38% and CtBP-E1A blk inconclusive.
Cc1ccc(C(=O)c2c(C)oc3c2C(=O)C(=O)c2ccccc2-3)cc1 was read as BAZ2B inh 32µM*, JMJD2A Tudor 45µM*, Six1-Eya2 inh -13, HP1b binding inh 18µM*, TDP1 block 10% and CtBP-E1A blk inconclusive.

Source: PubChem (National Center for Advancing Translational Sciences (NCATS))
